From PubChem BioAssay
SW480 rereplic = induces DNA re-replication in SW480 colon adenocarcinoma cells; 340,000 tested, 1.8% active; SW480 DNA re-replication, Hoechst DNA content imaging, 48 h; AID 624297; Potency, µM (titrated, usually from 46.1 µM), for the others: at the highest dose re-replication activation, usual class: activators; further: potency means the concentration at half of the fitted maximal effect; % of control where 0% means no effect; nearly all actives have a fitted effect of over 55% in size
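250 cells/well; 23 nL cpd via pin tool; 48 hr, 37 C, 5% CO2; Hoechst 40 min; imager read of total nuclear intensity, ex 405/em 500-530 nm.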
MCF10A rereplic = DNA re-replication induction in MCF 10a cells; MCF 10A DNA re-replication, Hoechst nuclear intensity, 48 h; Potency, µM (highest dose often 46.1 µM), without a hit: at the highest dose activity, positive = re-replication, usual class: activators; 350,000 tested, 2.9% active; AID 624296; further: potency means the concentration at half of the fitted maximal effect; % of control where 0% means no effect; nearly all actives have a fitted effect of over 50% in size
BCR signal inh = blocks chronic active B-cell receptor signaling; ABC-DLBCL IkBa-CBG/CBR reporter, luminescence ratio, 4 h; Potency, µM (top dose mostly 46.1 µM), without a hit: at the highest dose activity change, negative = inhibition, hits mostly inhibitors; 340,000 tested, 0.05% active; AID 493014; active means well fitted inhibition curve with a large enough effect in the signal ratio, with a control signal flat, not every such curve was filed as active; inconclusive means small, poorly fitted or top-dose-only effect, or effect the other way, or a change in a side signal; the % refers to the signal ratio;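 further: potency means the concentration at half of the fitted maximal effect; plate controls were basal doxycycline-induced cells for no effect and cells given 10 µM MG132 for full effect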
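TMD8 ABC-DLBCL cells carrying doxycycline-inducible green luciferase fused to IkappaBalpha plus unfused red luciferase were exposed to compounds (up to 46 uM) for 4 hrs at 37C. Activity came from the overlap-corrected green/red luminescence ratio.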
IL-1B inflam inh = inhibitors of inflammasome signaling (IL-1 beta secretion). activity change, % at 57.5 µM. THP-1 LPS/ATP IL-1B secretion, AlphaLISA, 16 h; active compounds read low. AID 743279. 360,000 tested, 4.7% active; in the data active means activity change below about -50%; inconclusive means mostly about -30% to -49%; further: on the % scale 0 is the no-effect control and ±100 the full control effect
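Secreted IL-1B measured by AlphaLISA bead assay after 16 h compound exposure of THP-1 cells; compounds (final up to 57.5 uM) added 1 h before LPS (250 ng/mL) and ATP (1.25 mM) stimulation; lower signal means less secretion.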
DT40 TDP1 no CPT = qHTS for Inhibitors of human tyrosyl-DNA phosphodiesterase 1 (TDP1): qHTS in cells in absence of CPT; 420,000 tested, 15% active; AID 686978, 2013; DT40 Tdp1-/- hTDP1 cells, no CPT, ATP luminescence, 48 h; Potency, µM (top dose mostly 46.2 µM), for inactives: at the highest dose activity change, negative = growth inhibition, most hits filed as inhibitors; further: potency means the concentration at half of the fitted maximal effect; on the % scale 0 is the no-effect control and ±100 the full control effect; nearly all actives have a fitted effect of over 55% in size
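Chicken DT40 Tdp1-/- cells stably complemented with human TDP1 were seeded at 400 cells/well with DMSO in place of 20 nM camptothecin. After compound pinning, cells grew at least 48 hr at 37 °C; viability read by CellTiter-Glo luminescence.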
DT40 TDP1 CPT = DT40-hTDP1 cell growth loss with CPT. chicken DT40 Tdp1-/-;hTDP1 cells + 20 nM CPT, ATP luminescence, 48 h. Potency, µM (titrated, usually from 46.2 µM), for inactives: top-dose activity change, negative = growth inhibition, usual class: inhibitors. 420,000 tested, 12% active. AID 686979; further: potency means the concentration at half of the fitted maximal effect; on the % scale 0 is the no-effect control and ±100 the full control effect; nearly all actives have a fitted effect of over 55% in size
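Cell growth measured by CellTiter-Glo luminescence after a minimum 48 h, 37 C compound exposure with 20 nM CPT in Tdp1-knockout DT40 cells stably expressing hTDP1, seeded 400/well; qHTS titration format.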
Active calls of the source: *; ? = inconclusive; nt = not tested or not shown. An excerpt weighted towards active compounds, which were near 19% of everything screened. Unless noted, the call rests on the fitted dose curve; in most records, active means well fitted curve in the direction sought with a large enough effect; inconclusive means small, poorly fitted or top-dose-only effect, or another doubt; inactive means no such curve, though single readings can be large; an effect the other way counts as inactive or inconclusive.

SMILES	SW480 rereplic	MCF10A rereplic	BCR signal inh	IL-1B inflam inh	DT40 TDP1 no CPT	DT40 TDP1 CPT
C[C@H](NC(=O)C1CCN(C(=O)[C@H](Cc2ccccc2)NC(=O)OC(C)(C)C)CC1)C(=O)O	0%	0%	1%	-11	1%	10%
O=C1OC(O)c2cccc3cccc1c23 (configuration not stated)	nt	nt	nt	-3	1%	10%
O=C(C[n+]1cc(-c2ccc(Cl)c(Cl)c2)n2c1CCC2)N1c2ccccc2Sc2ccccc21	nt	6%	-12%	-25	23µM*	16µM*
C/C=C(/C)C(=O)O[C@@H]1[C@H](OC(C)=O)c2c(ccc3ccc(=O)oc23)OC1(C)C	-6%	8%	0%	0	16µM*	?
COc1cccc(/C=N/NC(=O)c2nnn(-c3nonc3N)c2CN(C)C2CCCCC2)c1	nt	nt	nt	-3	?	?
CCN1CCN(c2ncc3c(n2)CCN(Cc2ccc(OC)c(OC)c2)C3)CC1	nt	nt	nt	nt	-14%	-8%
CN1[C@@H](Cc2ccccc2)COc2cc(N3CCSCC3)ccc2S1(=O)=O	nt	nt	nt	-12	16µM*	?
COc1ccc(S(=O)(=O)N2CCC(C(=O)NCCCc3ccccc3)CC2)cc1	-2%	1%	1%	-22	-24%	4%
CC(=O)Nc1ccc2c(c1)-c1ccc(F)cc1C2	-3%	-6%	nt	15	?	?
CNC(=O)CN(Cc1ccccc1)S(=O)(=O)c1ccc(Cl)cc1	-10%	-1%	0%	-16	4%	-9%
CCOc1ccc(NC2c3ccccc3C(=O)N2Cc2ccco2)cc1 (configuration not stated)	-6%	-6%	4%	13	12µM*	16µM*
CC(C)(C)OC(=O)NCCc1nnc(S(=O)(=O)Cc2ccc(Cl)cc2Cl)o1	?	7.3µM*	?	-118*	2.6µM*	1.6µM*
CCCCOc1ccc(-c2nonc2NC(=O)c2ccco2)cc1	nt	nt	-4%	nt	?	?
Cc1cc(NC(=O)c2cc3n(n2)C(C(F)(F)F)CC(c2ccco2)N3)n(-c2ccccc2)n1 (configuration not stated)	2%	-1%	?	-13	15µM*	?
Cc1ccc(N2CC(C(=O)N3CCC4(CC3)CC(=O)c3ccccc3O4)CC2=O)cc1 (configuration not stated)	-4%	12%	-6%	-7	23µM*	?
Oc1ccccc1C1N=C(c2ccccc2)NC(c2ccccc2)=N1	1%	2%	?	-55*	2%	-16%
COc1ccc2ccccc2c1-c1sc(Nc2ccccc2)n[n+]1-c1ccc(F)cc1	?	5%	?	-78*	13µM*	21µM*
c1nc(N2CCNCC2)c2sc3nc(N4CCOCC4)c4c(c3c2n1)CCC4	nt	nt	-2%	nt	nt	nt
CCCSc1ncc(Cl)c(C(=O)Nc2ccc(CC)cc2)n1	nt	nt	nt	nt	-22%	16%
Cc1ccc(-c2nc3sccn3c2Nc2ccccc2C)cc1	nt	nt	nt	nt	23µM*	?
Cn1c(=O)cc(OCC(=O)N2CCN(c3cccc(C(F)(F)F)c3)CC2)c2ccccc21	-2%	0%	10%	25	15µM*	21µM*
Cc1ccc(-n2c(SCC(=O)N/N=C/c3ccccc3OCC(=O)O)nc3ccccc3c2=O)cc1	0%	-17%	-6%	-2	5%	11%
